# Test results from PMC7826789 (International Journal of Molecular Sciences, 2021).
# System: TSSK3
# Details: Compound Concentration (nM):1000
# 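Note: KINOMEscan scanMAX binding as percent activity remaining versus control; lower means stronger binding.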
row,SMILES,Percent Control [%]
1,CN1CCN(C(=O)c2ccc(NC(=O)Nc3ccc(N(C)c4ccnc(Nc5ccc(CS(C)(=O)=O)cc5)n4)cc3)cc2)CC1.Cl [GW830263A],75
2,COc1cc2ncnc(Nc3ccc4c(cnn4Cc4ccccc4)c3)c2cc1OC.Cl [GW282449A],100
3,CC1=C(C(=O)Nc2ccc3[nH]ncc3c2)C(c2ccc3ccccc3c2)CC(=O)N1 (stereo not drawn) [GSK270822A],43
4,O=C(Nc1n[nH]c2nc(-c3ccc(O)cc3)c(Br)cc12)C1CC1 [SB-725317],100
5,CCS(=O)(=O)c1ccc(OC)c(Nc2ncc(-c3cccc(F)c3)o2)c1 [GW621970X],100
6,COc1ccc2cc(-c3c(-c4ccncc4)nc(-c4ccc(S(C)(=O)=O)cc4C)n3C)ccc2c1 [SB-633825],57
7,COc1ccccc1-c1cc(/C=C2\C(=O)Nc3ncc(Br)cc32)cc(Br)c1O [GW442130X],97
8,CN(C)c1cc2c(Nc3ccc4c(cnn4Cc4ccccc4)c3)ncnc2cn1 [GW282974X],99
9,COc1ccc2[nH]c3c4[nH]c5ccc(OC)cc5c4c4c(c3c2c1)C(=O)NC4=O [GW296115X],89
10,COc1cccc(-n2ncc3c(N/N=C/c4ccncc4)ncnc32)c1 [GW784752X],90
11,CC1=C(C(=O)Nc2ccc3[nH]ncc3c2)C(c2ccc(Cl)c(Cl)c2)CC(=O)N1 (stereo not drawn) [GSK299115A],77
12,COc1ccc(COc2ccc(Cc3cnc(N)nc3N)cc2OC)cc1 [GW632580X],83
